# PubChem BioAssay (Tox21)
# Where “and” joins values, the source holds several entries; their conditions need not be identical. Identical values can stand only once. Records with an inconclusive call do not appear. Where a call stands in place of a potency, no number is given. Where a structure was tested more than once in an assay, its records may differ in their call. Calls of active or inactive are those of the source. Unless noted, the call rests on the fitted dose curve.
# Columns and labels:
# [1] = Nuclear factor erythroid 2-related factor 2/antioxidant responsive element (Nrf2/ARE) small molecule agonists: qHTS cell viability counter screen in human keratinocytes (AID 1919968; active means well fitted curve in the direction sought with a large enough effect in the repeat runs; an effect the other way counts as inactive or inconclusive; further: nearly all actives have a fitted effect of over 55% in size; further: potency means the concentration at half of the fitted maximal effect)
# How it was run: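 CellTiter-Fluor fluorescence, read 1 h after reagent, gave viability in the same wells as the ARE-luciferase assay. KeratinoSens cells (1,500/well) had 23 h compound exposure at 37 C/5% CO2 following 5 h plating.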
# [2] = Nuclear factor erythroid 2-related factor 2/antioxidant responsive element (Nrf2/ARE) small molecule agonists: luciferase reporter gene qHTS assay in human keratinocytes (AID 1919969); further: nearly all actives have a fitted effect of over 35% in size; further: potency means the concentration at half of the fitted maximal effect
# [3] = target: Gonadotropin-releasing hormone receptor (Homo sapiens) (UniProt P30968); assay: Human gonadotropin-releasing hormone receptor (GnRHR) small molecule agonists, calcium flux assay in GnRHR-HEK293 cells (AID 1920063); further: nearly all actives have a fitted effect of over 35% in size
# Sequence of Gonadotropin-releasing hormone receptor (Homo sapiens) (P30968 whole entry, looked up): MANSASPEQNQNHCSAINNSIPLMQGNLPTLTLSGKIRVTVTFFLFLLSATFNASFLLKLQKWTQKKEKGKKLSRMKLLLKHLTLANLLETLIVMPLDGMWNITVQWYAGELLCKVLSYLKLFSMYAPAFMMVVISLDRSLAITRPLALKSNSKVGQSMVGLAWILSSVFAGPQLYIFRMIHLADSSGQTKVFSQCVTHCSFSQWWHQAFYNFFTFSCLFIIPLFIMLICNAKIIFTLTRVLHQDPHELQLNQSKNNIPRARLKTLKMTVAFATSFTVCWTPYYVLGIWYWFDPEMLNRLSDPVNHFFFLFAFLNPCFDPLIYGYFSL
# How it was run: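 Agonist mode: compounds at 15 concentrations, in triplicate, went onto calcium dye-loaded GnRHR-HEK293 cells. Intracellular calcium was then followed as 480/540 nm fluorescence at 1 s intervals over 3 min.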
# [4] = target: KiSS-1 receptor (Homo sapiens) (UniProt Q969F8); assay: Human kisspeptin (KISS1R) small molecule agonists, calcium flux assay in KISS1R-HEK293 cells (AID 1920064; active means well fitted curve in the direction sought with a large enough effect in the repeat runs; an effect the other way counts as inactive or inconclusive)
# Sequence of KiSS-1 receptor (Homo sapiens) (Q969F8 whole entry, looked up): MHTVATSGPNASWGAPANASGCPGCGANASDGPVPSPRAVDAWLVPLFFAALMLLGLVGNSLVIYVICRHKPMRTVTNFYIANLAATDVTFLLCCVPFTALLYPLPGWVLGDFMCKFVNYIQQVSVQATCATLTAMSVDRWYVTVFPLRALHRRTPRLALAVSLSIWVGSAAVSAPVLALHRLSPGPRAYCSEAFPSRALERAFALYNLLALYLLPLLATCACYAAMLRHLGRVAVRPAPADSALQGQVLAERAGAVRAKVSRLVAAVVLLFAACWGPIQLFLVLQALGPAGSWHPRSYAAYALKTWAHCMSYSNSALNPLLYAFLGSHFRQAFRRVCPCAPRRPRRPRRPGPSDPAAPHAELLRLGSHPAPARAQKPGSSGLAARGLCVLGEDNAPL
# How it was run: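 Agonist mode: intracellular calcium rise tracked at 1 s intervals over 3 min (480/540 nm) immediately after compound addition to dye-loaded KISS1R-HEK293 stable cells. Each compound tested at 15 concentrations in triplicate.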
# [5] = G protein-coupled receptor (GPCR) small molecule agonists, calcium flux assay: HEK293 wild type cell line counter screen (AID 1920065)
# How it was run: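 Calcium flux counter screen: compound added in agonist mode at 15 concentrations in triplicate to dye-loaded parental HEK293 cells. Fluorescence (480/540) read kinetically for 3 min; ATP served as positive control.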
# [6] = p53 small molecule agonists, cell-based qHTS assay with human liver microsomes (AID 1963577);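 further: p53 response element beta-lactamase reporter cells with liver microsomes plus NADPH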
# How it was run: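 Metabolically competent format: test substances, human liver microsomes and NADPH (both 0.5 mg/mL final) incubated with p53RE-bla cells 16 h at 37 C. Beta-lactamase reporter signal then quantified by fluorescence.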
# [7] = p53 small molecule agonists, cell-based qHTS assay with rat liver microsomes (AID 1963578)
# How it was run: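 Each plate received p53RE-bla cells, then compound, then rat liver microsomes and NADPH (both 0.5 mg/mL final). Plates were held 16 h at 37 C, and beta-lactamase activity was detected with LiveBLAzer over 2 h.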
# [8] = p53 small molecule agonists, cell-based qHTS assay with human liver microsomes: qHTS cell viability counter screen (AID 1963579); further: nearly all actives have a fitted effect of over 45% in size; further: potency means the concentration at half of the fitted maximal effect
# How it was run: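 Tox21 library compounds, delivered from DMSO stocks, were tested on p53RE-bla cells together with 0.5 mg/mL human liver microsomes and 0.5 mg/mL NADPH (final) over 16 h at 37 C; CellTiter-Glo luminescence served as the cytotoxicity measure.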
# [9] = p53 small molecule agonists, cell-based qHTS assay with rat liver microsomes: qHTS cell viability counter screen (AID 1963580); further: nearly all actives have a fitted effect of over 45% in size
# How it was run: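 Cytotoxicity counter screen: intracellular ATP read by CellTiter-Glo luminescence in the p53 reporter wells. HCT-116 p53RE-bla cells were treated for 16 h at 37 C alongside rat liver microsomes and NADPH, each 0.5 mg/mL final.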
# [10] = p53 small molecule agonists, cell-based qHTS assay: qHTS cell viability counter screen (AID 1963581); further: nearly all actives have a fitted effect of over 45% in size
# How it was run: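 Counter screen read by CellTiter-Glo luminescence (ATP content, 30 min at room temperature), run in the same wells as the beta-lactamase reporter read. HCT-116 p53RE-bla cells saw compounds for 16 h at 37 C.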
# [11] = p53 small molecule agonists, cell-based qHTS assay (AID 1963582; active means well fitted activation curve with a large enough effect in the signal ratio in the repeat runs, not every such curve was filed as active; the % refers to the signal ratio)
# How it was run: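 Read-out is beta-lactamase FRET fluorescence after 2 h at room temperature with LiveBLAzer B/G substrate. p53 response element-bla cells were treated 16 h at 37 C with compounds in DMSO, added 5 h after seeding.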
# [12] = cAMP Responsive Elements (CRE) small molecule agonists, cell-based qHTS assay (AID 1963590)
# How it was run: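 Agonist mode: compound added to CRE-bla HEK 293T cells (2,000/well, 18 h after plating) for 3 h at 37 C/5% CO2. Reporter activity detected via FRET beta-lactamase substrate, 2 h room-temperature loading.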
# [13] = cAMP Responsive Elements (CRE) small molecule antagonists, cell-based qHTS assay (AID 1963591; active means well fitted inhibition curve with a large enough effect in the signal ratio in the repeat runs, not every such curve was filed as active; the % refers to the signal ratio)
# How it was run: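 Antagonist mode: compounds are added alongside the adenylyl cyclase activator NKH477 (0.25 uM final) to CRE-bla HEK293T cells for 3 h. LiveBLAzer FRET substrate, 2 h at room temperature, reports bla expression.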
# [14] = target: D(2) dopamine receptor (Homo sapiens) (UniProt P14416); assay: Dopamine D2 receptor (DRD2) small molecule agonists, cell-based qHTS assay (AID 1963594); further: nearly all actives have a fitted effect of over 35% in size
# Sequence of D(2) dopamine receptor (Homo sapiens) (P14416 whole entry, looked up): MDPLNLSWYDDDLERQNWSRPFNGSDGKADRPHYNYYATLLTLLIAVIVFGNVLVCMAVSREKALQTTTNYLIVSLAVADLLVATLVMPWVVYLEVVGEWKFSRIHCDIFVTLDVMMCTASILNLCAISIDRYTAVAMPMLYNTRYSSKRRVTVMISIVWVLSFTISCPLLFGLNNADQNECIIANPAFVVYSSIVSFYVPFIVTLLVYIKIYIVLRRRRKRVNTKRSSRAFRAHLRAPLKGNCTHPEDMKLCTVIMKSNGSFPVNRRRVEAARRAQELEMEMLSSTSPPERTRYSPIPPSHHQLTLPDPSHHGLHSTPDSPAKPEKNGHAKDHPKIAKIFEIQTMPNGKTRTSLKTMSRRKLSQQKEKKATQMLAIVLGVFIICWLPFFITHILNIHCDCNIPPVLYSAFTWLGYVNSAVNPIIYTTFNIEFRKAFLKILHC
# How it was run: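 cAMP accumulation in DRD2-HEK293 cells measured by HTRF after 1 h detection; compounds added 10 min before NKH477 (200nM […]) forskolin-analogue stimulation, 30 min at room temperature, with Ro20-1724 present at 0.1 mM final.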
# [15] = target: D(2) dopamine receptor (Homo sapiens) (UniProt P14416); assay: Dopamine D2 receptor (DRD2) small molecule antagonists, cell-based qHTS assay (AID 1963595; active means well fitted inhibition curve with a large enough effect in the signal ratio in the repeat runs, with a control signal flat; the % refers to the signal ratio; further: potency means the concentration at half of the fitted maximal effect)
# How it was run: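 Stable D2 receptor HEK293 line, 24 h after seeding. Compound preincubated 10 min, then quinpirole (12 nM) with forskolin analogue NKH477 (200 nM), 30 min, room temperature. Detection by time-resolved FRET of cAMP.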
# [16] = target: 5-hydroxytryptamine receptor 2A (Homo sapiens) (UniProt P28223); assay: 5-hydroxytryptamine receptor 2A (HTR2A) small molecule agonists, cell-based qHTS assay (AID 1963587); further: nearly all actives have a fitted effect of over 30% in size
# Sequence of 5-hydroxytryptamine receptor 2A (Homo sapiens) (P28223 whole entry, looked up): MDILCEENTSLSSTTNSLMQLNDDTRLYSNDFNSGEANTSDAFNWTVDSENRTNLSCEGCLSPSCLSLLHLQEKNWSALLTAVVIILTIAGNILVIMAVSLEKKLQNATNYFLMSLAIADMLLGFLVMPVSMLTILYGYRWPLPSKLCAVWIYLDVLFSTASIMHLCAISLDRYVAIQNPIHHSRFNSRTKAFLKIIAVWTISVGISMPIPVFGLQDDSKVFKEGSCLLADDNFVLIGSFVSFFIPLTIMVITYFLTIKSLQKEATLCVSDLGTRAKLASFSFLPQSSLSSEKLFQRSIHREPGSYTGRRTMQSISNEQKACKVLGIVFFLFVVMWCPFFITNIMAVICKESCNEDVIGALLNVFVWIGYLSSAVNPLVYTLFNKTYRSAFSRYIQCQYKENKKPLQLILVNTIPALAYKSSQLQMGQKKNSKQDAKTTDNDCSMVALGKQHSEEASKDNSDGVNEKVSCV
# How it was run: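 Kinetic calcium-flux fluorescence (2 min, 1 sec intervals) after compound addition in agonist mode. HTR2A-CHO cells were cultured 18 h, then dye-loaded 1 h at 37 C.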
# [17] = target: Muscarinic acetylcholine receptor M1 (Homo sapiens) (UniProt P11229); assay: Cholinergic receptor muscarinic 1 (CHRM1) small molecule antagonists, cell-based qHTS assay (AID 1963588); further: nearly all actives have a fitted effect of over 40% in size
# Sequence of Muscarinic acetylcholine receptor M1 (Homo sapiens) (P11229 whole entry, looked up): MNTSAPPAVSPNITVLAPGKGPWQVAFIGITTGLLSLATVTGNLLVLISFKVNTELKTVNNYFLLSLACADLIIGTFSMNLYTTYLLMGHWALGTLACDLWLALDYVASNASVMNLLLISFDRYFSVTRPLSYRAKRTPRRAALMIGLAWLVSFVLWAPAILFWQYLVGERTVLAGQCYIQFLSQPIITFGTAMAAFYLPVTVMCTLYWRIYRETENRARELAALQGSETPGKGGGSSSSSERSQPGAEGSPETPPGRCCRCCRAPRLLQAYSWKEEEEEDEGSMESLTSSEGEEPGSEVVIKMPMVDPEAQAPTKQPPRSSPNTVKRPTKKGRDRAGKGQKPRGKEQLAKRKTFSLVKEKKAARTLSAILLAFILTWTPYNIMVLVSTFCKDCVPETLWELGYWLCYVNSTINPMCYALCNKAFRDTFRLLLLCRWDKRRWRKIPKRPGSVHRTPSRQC
# How it was run: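 Compounds were tested at 15 concentrations in three independent runs. Dye-loaded CHRM1-CHO cells were exposed 5 min at room temperature before stimulation by acetylcholine added at 50nM. Intracellular calcium was read kinetically on FDSS for 3 min.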
# [18] = target: Beta-2 adrenergic receptor (Homo sapiens) (UniProt P07550); assay: Adrenergic beta2 receptor (ADRB2) small molecule antagonists, cell-based qHTS assay (AID 1963592); further: series mostly up to about 92 µM; nearly all actives have a fitted effect of over 50% in size
# Sequence of Beta-2 adrenergic receptor (Homo sapiens) (P07550 whole entry, looked up): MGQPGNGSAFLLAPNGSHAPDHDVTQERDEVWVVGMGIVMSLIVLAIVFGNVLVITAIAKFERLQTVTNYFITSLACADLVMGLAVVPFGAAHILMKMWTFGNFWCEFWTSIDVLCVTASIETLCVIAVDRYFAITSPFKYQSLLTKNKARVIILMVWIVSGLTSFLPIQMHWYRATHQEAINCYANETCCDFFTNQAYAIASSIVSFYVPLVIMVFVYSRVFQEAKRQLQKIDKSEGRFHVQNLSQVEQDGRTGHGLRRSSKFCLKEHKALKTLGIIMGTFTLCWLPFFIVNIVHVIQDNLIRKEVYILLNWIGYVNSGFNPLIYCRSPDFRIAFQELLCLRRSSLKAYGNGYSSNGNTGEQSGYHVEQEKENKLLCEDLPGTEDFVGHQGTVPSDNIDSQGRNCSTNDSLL
# How it was run: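 Assay format: CHO-ADRB2 cells, 18-20hr seeding at 37C/5% CO2, then compound plus 1nM isoproterenol agonist mix for 0.5hr RT. Homogeneous time-resolved fluorescence cAMP detection after 1hr, expressed as 665/615 nm ratio.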
# [19] = target: Muscarinic acetylcholine receptor M1 (Homo sapiens) (UniProt P11229); assay: Cholinergic receptor muscarinic 1 (CHRM1) small molecule agonists, cell-based qHTS assay (AID 1963589); further: nearly all actives have a fitted effect of over 35% in size
# How it was run: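 Agonist-mode calcium-flux screen: compounds at 15 concentrations, three independent runs, were pin-transferred onto dye-loaded human CHRM1-CHO cells. Fluorescence was then recorded kinetically every second over minutes.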
# [20] = target: 5-hydroxytryptamine receptor 2A (Homo sapiens) (UniProt P28223); assay: 5-hydroxytryptamine receptor 2A (HTR2A) small molecule antagonists, cell-based qHTS assay (AID 1963586); further: nearly all actives have a fitted effect of over 45% in size
# How it was run: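 CHO cells stably expressing human HTR2A were plated for 18 h at 37 C, then loaded with calcium dye for 1 h. Compounds were preincubated 5 min at room temperature before DOI (4 nM solution) was added. Kinetic fluorescence was read for 3 min.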
SMILES,Potency [1],Potency [2],Potency [3],Potency [4],Potency [5],Potency [6],Potency [7],Potency [8],Potency [9],Potency [10],Potency [11],Potency [12],Potency [13],Potency [14],Potency [15],Potency [16],Potency [17],Potency [18],Potency [19],Potency [20]
O=C/C=C/c1ccccc1,inactive,inactive,inactive,inactive,inactive,inactive,inactive,inactive,inactive,inactive,inactive,inactive,inactive,inactive,inactive,–,–,–,–,–
c1ccc(N=NNc2ccccc2)cc1,inactive,28.3 µM (active) and 61.1 µM (active),inactive,inactive,inactive,inactive,inactive,inactive,inactive,inactive,inactive,inactive,inactive,inactive,inactive,inactive,inactive,inactive,–,–
NC(=O)CN1CCCC1=O,inactive,inactive,inactive,inactive,inactive,inactive,inactive,inactive,inactive,inactive,inactive,inactive,inactive,inactive,inactive,–,–,inactive,–,–
N#CCBr,inactive,inactive,inactive,inactive,inactive,inactive,inactive,inactive,inactive,inactive,inactive,inactive,–,inactive,inactive,inactive,inactive,inactive,inactive,–
C=CC(N)=O,inactive,inactive,inactive,inactive,inactive,inactive,inactive,inactive,inactive,inactive,inactive,inactive,inactive,inactive,inactive,–,–,inactive,–,–
Cc1cc(Cl)ccc1N=CN(C)C,inactive,inactive,inactive,inactive,inactive,inactive,inactive,inactive,inactive,inactive,–,inactive,inactive,inactive,inactive,–,inactive,inactive,inactive,inactive
O=C(O)C(Cl)(Cl)Cl,inactive,inactive,inactive,inactive,inactive,inactive,inactive,inactive,inactive,inactive,inactive,–,–,inactive,inactive,–,–,inactive,–,–
COCCC#N,inactive,inactive,inactive,inactive,inactive,inactive,inactive,inactive,inactive,inactive,–,inactive,inactive,inactive,inactive,inactive,inactive,inactive,inactive,inactive
CC(C)Oc1cc(-n2nc(C(C)(C)C)oc2=O)c(Cl)cc1Cl,inactive,inactive,inactive,inactive,inactive,inactive,inactive,inactive,inactive,inactive,–,inactive,–,inactive,inactive,inactive,inactive,inactive,inactive,inactive
CCCCCCCCCCCC#N,inactive,inactive,inactive,inactive,inactive,inactive,inactive,inactive and 42.3 µM (active),inactive,inactive,–,inactive,inactive,–,inactive,inactive,inactive,inactive,inactive,–
C#CCOS(=O)OC1CCCCC1Oc1ccc(C(C)(C)C)cc1 (stereo not given),68.7 µM (active) and inactive,19.4 µM (active) and 19.3 µM (active),inactive,inactive,inactive,inactive,inactive,inactive,inactive,inactive,–,–,–,inactive,inactive and 54.5 µM (active),inactive,inactive,inactive,inactive,inactive
CCCCc1c(C)nc(NCC)[nH]c1=O,inactive,inactive,inactive,inactive,inactive,inactive,inactive,inactive,inactive,inactive,–,inactive,inactive,inactive,inactive,inactive,inactive,–,inactive,inactive
NC(=O)CF,inactive,inactive,inactive,inactive,inactive,inactive,inactive,inactive,inactive,inactive,–,inactive,–,inactive,inactive,inactive,inactive,inactive,inactive,inactive
Nc1nc(N)nc(Cl)n1,inactive,inactive,inactive,inactive,inactive,inactive,inactive,inactive,inactive,inactive,–,inactive,inactive,inactive,inactive,inactive,inactive,inactive,inactive,inactive
CSc1nc(NC(C)C)nc(NC(C)C)n1,inactive,inactive,inactive,inactive,inactive,inactive,inactive,inactive,inactive,–,inactive,inactive,inactive,inactive,inactive,inactive,inactive,inactive,inactive,inactive
